# TDP1 inh: inhibitors of human tyrosyl-DNA phosphodiesterase TDP1; Q9NUW8; recombinant TDP1, AlphaScreen DNA substrate cleavage; Potency, µM (titrated, usually from 130 µM), for inactives: top-dose activity change, negative = inhibition, most hits filed as inhibitors; 350,000 compounds, 0.28% hits; AID 485290; also: nearly all actives have a fitted effect of over 40% in size
# Target sequence (Q9NUW8 whole entry, looked up): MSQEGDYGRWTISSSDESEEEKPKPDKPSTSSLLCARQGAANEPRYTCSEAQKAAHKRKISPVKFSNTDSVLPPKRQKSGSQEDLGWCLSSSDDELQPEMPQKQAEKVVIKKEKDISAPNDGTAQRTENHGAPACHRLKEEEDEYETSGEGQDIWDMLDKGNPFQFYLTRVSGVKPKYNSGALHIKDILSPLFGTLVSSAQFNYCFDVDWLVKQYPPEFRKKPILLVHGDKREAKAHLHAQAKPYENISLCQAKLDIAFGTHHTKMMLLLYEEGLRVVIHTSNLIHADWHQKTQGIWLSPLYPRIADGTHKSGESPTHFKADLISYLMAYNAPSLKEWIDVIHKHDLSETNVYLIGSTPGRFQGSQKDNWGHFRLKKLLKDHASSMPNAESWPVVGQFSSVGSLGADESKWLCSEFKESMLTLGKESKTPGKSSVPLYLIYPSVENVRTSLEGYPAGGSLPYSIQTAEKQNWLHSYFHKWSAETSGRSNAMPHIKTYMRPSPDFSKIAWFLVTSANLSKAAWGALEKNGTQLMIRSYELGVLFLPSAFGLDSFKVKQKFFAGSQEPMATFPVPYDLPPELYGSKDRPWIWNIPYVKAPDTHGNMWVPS
#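 Recombinant human Tdp1 (E. coli-expressed, 1 nM final) preincubated with compounds 15 min at room temperature, then 5'-biotin/3'-phosphotyrosine-FITC DNA substrate (15 nM final) added for 5 min. AlphaScreen beads (10 ug/ml final) added 10 min; cleavage lowers signal.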
# TDP1 cell noCPT: qHTS for Inhibitors of human tyrosyl-DNA phosphodiesterase 1 (TDP1): qHTS in cells in absence of CPT; Potency, µM (doses to about 46.2 µM), without a hit: top-dose activity change, negative = growth inhibition, hits mostly inhibitors; DT40 Tdp1-/- hTDP1 cells, no CPT, ATP luminescence, 48 h; 420,000 compounds, 15% hits; also: nearly all actives have a fitted effect of over 55% in size
#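 Stably hTDP1-transfected Tdp1-null chicken DT40 cells were treated with library compounds minus camptothecin and grown for at least 48 hr at 37 °C, after which cellular ATP was quantified by luminescence.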
# TDP1 cell CPT: DT40-hTDP1 cell growth loss with CPT. chicken DT40 Tdp1-/-;hTDP1 cells + 20 nM CPT, ATP luminescence, 48 h. Potency, µM (top dose mostly 46.2 µM), inactives show top-dose activity change, negative = growth inhibition, hits mostly inhibitors. 420,000 compounds, 12% hits. AID 686979; also: nearly all actives have a fitted effect of over 55% in size
#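 Chicken DT40 Tdp1-/- cells stably complemented with human TDP1 were seeded at 400 cells/well in medium containing 20 nM camptothecin, exposed to pin-transferred compounds, and grown at 37 °C for at least 48 hr. Viability was read as ATP luminescence.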
# VP16 counter: inhibits Gal4-VP16 luciferase reporter, ROR gamma counter-screen; 310,000 compounds, 3.5% hits; Potency, µM (highest dose often 53.6 µM), for the others: at the top dose activity, negative = inhibition, hits mostly inhibitors; Drosophila S2 Gal4-VP16 UAS-luciferase, luminescence, 20 h; AID 2546;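 also: Gal4-VP16 expression switched on by copper sulfate through the metallothionein promoter; nearly all actives have a fitted effect of over 50% in size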
# RORgamma inh: blocks mouse ROR gamma transcriptional activity | 310,000 compounds, 5.4% hits | P51450 | Potency, µM (series often up to 53.6 µM), inactives show at the top dose activity change, negative = inhibition, usual class: inhibitors | AID 2551 | Drosophila S2 Gal4-RORgamma UAS-luciferase reporter, 20 h; also: nearly all actives have a fitted effect of over 60% in size
#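 Stably transfected Drosophila Schneider cells are the test system, with ROR gamma fused to Gal4 and luciferase under UAS control; luminescence is read after 20 hr of 700 uM copper sulfate induction at ambient temperature.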
# * hit, by the source's call; u = inconclusive; x = no result given; [ ] = dose if it differs, or a comment. Rows were chosen to be rich in hits. Some 19% of all compounds tested hit in one or more screens of this group. Calls follow the shape of the dose curve; as a rule, active = well fitted curve in the direction sought with a large enough effect; inconclusive = small, poorly fitted or top-dose-only effect, or another doubt; inactive = no such curve, though single readings can be large; an effect the other way counts as inactive or inconclusive. % is scaled to controls: 0 for no effect and ±100 for the full control effect; potency is read from the fitted curve at half-maximal effect.
SMILES,TDP1 inh,TDP1 cell noCPT,TDP1 cell CPT,VP16 counter,RORgamma inh
COc1ccc(CCN2C(=O)c3cccc4c(C(=O)N5CCCCC5)ccc(c34)C2=O)cc1OC,1%,u,16µM*,-23%,8%
COc1ccc(NS(=O)(=O)c2cc(NC(=O)CC3CCCC3)ccc2N2CCOCC2)cc1,0%,-28%,0%,-8%,u
CCOC(=O)C1CCCN(C(=O)c2cc(-c3ccncc3)nc3ccccc23)C1 (stereo not drawn),x,-19%,u,x,x
Cc1cc(C)nc(/N=C(\N)Nc2ccc(OCc3ccccc3)cc2)n1,3%,12µM*,12µM*,u,21%
CCN(CC)C(=O)CN1C(=O)C(=O)c2ccccc21,-4%,0%,-13%,5%,4%
CCOc1ccc(NC(=O)c2oc3ccccc3c2NC(=O)C(C)Oc2ccccc2)cc1 (stereo not drawn),9%,21µM*,u,x,x
O=C1NC[C@@H](Cc2ccc(O)cc2)N(CCc2cc(C(F)(F)F)cc(C(F)(F)F)c2)C1=O,x,-19%,u,x,x
FC(F)(F)c1nnc2ccc(N3CCCCC3)nn12,x,-23%,10%,x,x
CC(=O)c1c(C)oc2ccc(NS(=O)(=O)c3ccc(C)cc3)cc12,0%,8.2µM*,u,u,u
COc1ccc(OC)c(C(C(=O)NC2CCCCC2)N(C(=O)c2ccccn2)c2cccnc2)c1 (stereo not drawn),1%,-18%,2%,14%,0%
O=C1/C(=C/c2cccnc2)SC(=S)N1CC1CCCO1 (stereo not drawn),1%,u,-4%,6%,10µM*
CC(C)(C)c1nc2cc(Cl)c([N+](=O)[O-])cc2o1,0%,23µM*,u,2%,23%
CC(=O)N1CCCc2cc(S(=O)(=O)N3CCC(C(=O)NCc4cccc(C)c4)CC3)ccc21,4%,u,-57%,x,x
O=C(COc1ccc(Cl)cc1Cl)N/N=C/c1ccc(OC2OC(CO)C(O)C(O)C2O)cc1 (stereo not drawn),6%,-4%,-9%,4%,11µM*
CC(C)(C)NC(=O)C1c2ccccc2OCC(=O)N1CC(F)(F)F (stereo not drawn),x,-12%,0%,x,x
CC(C)(C)c1csc(NC(=O)CSC2=NCCS2)n1,x,u,u,-22%,17%
C[C@H](CO)N1C[C@H](C)[C@@H](CN(C)S(=O)(=O)c2ccccc2)Oc2ccc(NS(=O)(=O)c3cccs3)cc2C1=O,1%,8%,20%,x,x
Cc1ccc(-c2cc(C(=O)N3CCCC3)no2)cc1,7%,0%,3%,7.1µM*,11µM*
O=c1nc2sc3ccccc3n2c(=O)n1-c1ccc(Cl)cc1,6%,21µM*,u,25%,19%
CCN(CCCNC(=O)c1cc2c(=O)n(C)c3ccccc3c2s1)c1ccccc1,-2%,15µM*,u,x,x
O=C(/C=C/c1c(Cl)cccc1Cl)n1cccn1,2%,16µM*,u,11µM*,u
c1csc(-c2nc(N3CCOCC3)c3ccccc3n2)c1,x,u,u,3%,17%
Cc1ccc(/C=C(\C#N)C(=O)NCCN2CCOCC2)cc1,4%,-13%,4%,-10%,-2%
CCc1c(C)nc2cc(-c3cc(OC)cc(OC)c3)nn2c1N1CCN(CCN2CCOCC2)CC1,6%,16µM*,23µM*,u,u
N#Cc1c(NC(NC(=O)c2ccco2)C(=O)c2ccccc2)sc2c1CCCC2 (stereo not drawn),6%,-23%,-1%,x,20%[0.365 µM]
SMILES,TDP1 inh,TDP1 cell noCPT,TDP1 cell CPT,VP16 counter,RORgamma inh
CC(C)Nc1ccc(Nc2ccnc3cc4ccccc4cc23)cc1,11%,7.3µM*,8.2µM*,u,u
COc1ccc(C2c3ccc(O)cc3Oc3ncn4nc(-c5ccccn5)nc4c32)cc1 (stereo not drawn),x,-9%,-13%,1%,15%
Nc1nc2ccccc2cc1C(=O)NCc1cccs1,x,7.3µM*,9.2µM*,x,x
O=C(CSc1nc2c([nH]c3ccccc32)c(=O)n1-c1ccc(Cl)cc1)N1CCCCCC1,5%,21µM*,u,x,x
CCCNC(=O)c1ccccc1NC(=O)c1ccc2c(c1)NC(=O)C(C)S2 (stereo not drawn),3%,6.5µM*,10µM*,-12%,-39%
O=C(NNc1ncnc2sccc12)c1ccc(Cl)cc1,x,9.2µM*,13µM*,u,u
COCC(=O)NCCSc1c(C)[nH]c2ccccc12,8%,8%,2%,7%,17%
NC(=S)N(c1ccccc1)c1ccccc1,-6%,-6%,6%,-8%,-4%
COc1cccc(-n2c(SCC(=O)Nc3ccc4c(c3)CCC4)nc3ccccc3c2=O)c1,3%,9.2µM*,u,21%,u
Cn1c(=O)c2c(nc(NCC3CCCC(CN)C3)n2Cc2ccc(Cl)cc2Cl)n(C)c1=O (stereo not drawn),x,5.8µM*,4.6µM*,1%,-40%
Cc1ccc([N+](=O)[O-])cc1-c1ccc(/C=C(\C#N)c2[nH]nc(N)c2C#N)o1,-8%,13µM*,u,u,u
Cc1ccc(/C=c2/sc3nnc(-c4ccccc4Cl)n3c2=O)o1,-2%,12µM*,u,u,4.5µM*
CCOc1ccc(NC(=O)c2cc(S(=O)(=O)N3CCOCC3)cs2)cc1,1%[56.1 µM],0%,-7%,-2%,3%
CC(NCCc1ccc(S(N)(=O)=O)cc1)C(=O)NCCc1ccc(F)cc1 (stereo not drawn),x,-6%,2%,-9%,9%
Oc1ccc(Cl)cc1CNC1CCCCC1,x,u,-1%,x,x
CCOC(=O)c1c(C)[nH]c(C)c1C(=O)CN1C(=O)NC(CC(C)C)C1=O (stereo not drawn),1%,u,10µM*,-3%,4%
N#CC1=C(N)N(c2ccccc2)C(c2ccco2)C1(C#N)C#N (stereo not drawn),9%,u,u,3%,-15%
CCN1CCCc2cc(CN(CCN3CCOCC3)C(=S)Nc3ccc(OC)c(Cl)c3)ccc21,6%,9.2µM*,u,1%,-32%
COc1cc2c(cc1OC)CN(c1ccc([N+](=O)[O-])cc1Cl)CC2,1%,12µM*,23µM*,18µM*,u
O=C(NC1CCCCCCC1)c1cc(F)c(F)cc1Cl,-7%,1%,u,-17%,43%
Cc1ccc(-c2[nH]c3ccccc3c2SCCNC(=O)c2cc3ccccc3oc2=O)cc1,7%,u,u,-8%,-1%
COc1ccc(C(=S)N2CCN(C)CC2)cc1,-2%,-2%,-1%,9%,-31%
Cc1ccc(CN2C(=O)C3(c4ccccc42)N(c2cccc(F)c2)C(=O)CS3(=O)=O)cc1 (stereo not drawn),3%,u,15µM*,x,x
Cc1ccc(-c2csc(NC(=O)CN3CC(C)OC(C)C3)n2)cc1 (stereo not drawn),3%,u,u,-1%,5%
Cc1cc(C)n(-c2nc(NC(C)(C)C)nc(NC(C)(C)C)n2)n1,4%,1.8µM*,2.1µM*,u,2µM*
